The values that follow come from PubChem BioAssay (Tox21).

Assay [1] is described as follows: qHTS assay to identify small molecule agonists of the peroxisome proliferator-activated receptor delta (PPARd) signaling pathway - cell viability counter screen (AID 743211). Also: nearly all actives have a fitted effect of over 55% in size. Also: potency is read from the fitted curve at half-maximal effect. The gist of the method:
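PPARd-bla HEK293H cells (3000/well) were pre-incubated 5 h at 37 C, then exposed to compound for 17 h at 37 C. After 2 h with LiveBLAzer substrate, CellTiter-Glo was added to the same wells; luminescence read after 30 min at room temperature.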
Background: Quantitative high-throughput screening tests each substance at several concentrations.

The target of assay [2] is Peroxisome proliferator-activated receptor delta (Homo sapiens) (UniProt Q03181). As to the kind of experiment: qHTS assay to identify small molecule agonists of the peroxisome proliferator-activated receptor delta (PPARd) signaling pathway (AID 743212; calls by dose curve; also: % is scaled to controls: 0 for no effect and ±100 for the full control effect). The gist of the method: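 Read-out: beta-lactamase FRET fluorescence after 2 h room-temperature incubation with LiveBLAzer B/G substrate. Cells were HEK293H carrying a UAS-bla reporter for PPARd, treated at 37 C with DMSO-dissolved compounds.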
Chain of Peroxisome proliferator-activated receptor delta (Homo sapiens) (Q03181 whole entry, looked up): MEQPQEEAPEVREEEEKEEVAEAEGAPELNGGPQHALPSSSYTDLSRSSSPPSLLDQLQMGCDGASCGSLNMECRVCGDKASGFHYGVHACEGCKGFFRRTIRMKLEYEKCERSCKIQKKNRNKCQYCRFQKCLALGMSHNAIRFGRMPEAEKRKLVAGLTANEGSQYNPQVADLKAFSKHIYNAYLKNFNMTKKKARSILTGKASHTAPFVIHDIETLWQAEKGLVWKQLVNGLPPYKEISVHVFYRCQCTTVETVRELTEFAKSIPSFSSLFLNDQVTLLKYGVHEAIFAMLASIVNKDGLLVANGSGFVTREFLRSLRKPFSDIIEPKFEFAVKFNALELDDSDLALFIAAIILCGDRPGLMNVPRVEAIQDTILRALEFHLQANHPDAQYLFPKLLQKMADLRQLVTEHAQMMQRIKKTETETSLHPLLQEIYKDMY

Assay [3] is described as follows: qHTS assay to identify small molecule antagonists of the peroxisome proliferator-activated receptor delta (PPARd) signaling pathway - cell viability counter screen (AID 743213). Also: nearly all actives have a fitted effect of over 50% in size. Also: potency is read from the fitted curve at half-maximal effect. The gist of the method: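 CellTiter-Glo was added to PPARd-bla HEK293H wells following 17 h compound treatment in the presence of 300 nM L165041. Luminescence was recorded after 30 min at room temperature.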

Assay [4] has as its target Vitamin D3 receptor (Homo sapiens) (UniProt P11473). Put plainly: qHTS assay to identify small molecule agonists of the vitamin D receptor (VDR) signaling pathway (AID 743222; calls by dose curve; also: % is scaled to controls: 0 for no effect and ±100 for the full control effect). The method, boiled down:
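Agonist mode, beta-lactamase reporter: fluorescence from LiveBLAzer B/G FRET substrate (2 h, room temperature) read after 16 h compound treatment at 37 C of VDR-bla cells, which were pre-incubated 4 h after seeding.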

For assay [5] the target is unchanged. As to the kind of experiment: qHTS assay to identify small molecule antagonists of the vitamin D receptor (VDR) signaling pathway (AID 743223; active = well fitted inhibition curve with a large enough effect in the signal ratio in the repeat runs, not every such curve was filed as active; the % refers to the signal ratio; also: % is scaled to controls: 0 for no effect and ±100 for the full control effect). The gist of the method: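 VDR-bla cells were treated with compound plus 3 nM final 1alpha,25-dihydroxyvitamin D3 for 16 h at 37C. Beta-lactamase reporter read by B/G FRET substrate fluorescence after 2 h at room temperature. qHTS format.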

The nature of assay [6]: qHTS assay to identify small molecule agonists of the vitamin D receptor (VDR) signaling pathway - cell viability counter screen (AID 743224). Also: series mostly up to about 63 µM; % is scaled to controls: 0 for no effect and ±100 for the full control effect; nearly all actives have a fitted effect of over 50% in size. The gist of the method: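 Counter screen run in the same wells as the VDR-bla reporter assay: CellTiter-Glo luminescence, 30 min at room temperature, after 16 h compound treatment at 37C of cells pre-plated for 4 h.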
Assay [7] can be described thus: qHTS assay to identify small molecule agonists of the NFkB signaling pathway (AID 1159509; active = well fitted curve in the direction sought with a large enough effect in the signal ratio in the repeat runs, not every such curve was filed as active; the % refers to the signal ratio; also: series mostly up to about 61 µM; % is scaled to controls: 0 for no effect and ±100 for the full control effect). The method, boiled down:
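Readout: FRET fluorescence, 405 nm excitation, 460/530 nm emission; beta-lactamase expression disrupts FRET. Cells: ME-180 stably carrying NF-kB-driven bla reporter. Compound exposure 5 hr, 37 C, 5% CO2.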

Assay [8] is described as follows: qHTS assay to identify small molecule agonists of the NFkB signaling pathway - cell viability counter screen (AID 1159515; calls by dose curve; also: series mostly up to about 61 µM; % is scaled to controls: 0 for no effect and ±100 for the full control effect; nearly all actives have a fitted effect of over 55% in size). The gist of the method: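 Read by CellTiter-Glo luminescence (30 min, room temperature) in the wells also used for the beta-lactamase FRET read. ME-180 NFkB-bla cells at 2,000 per well were plated overnight, then exposed to compound for 5 hr at 37 C.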

Assay [9] in a line: qHTS assay to identify small molecule agonists of the endoplasmic reticulum stress response signaling pathway (AID 1159516; active = well fitted activation curve with a large enough effect in the signal ratio in the repeat runs, not every such curve was filed as active; the % refers to the signal ratio; also: % is scaled to controls: 0 for no effect and ±100 for the full control effect). The gist of the method:
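Ratiometric FRET readout (405 nm excitation; 460 and 530 nm emission) of a beta-lactamase gene driven by the ER stress response element, after 2 hr substrate loading. HeLa ESRE-bla cells were seeded overnight and treated with compounds for only 5 hr at 37 C.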

A short description of assay [10]: qHTS assay to identify small molecule agonists of the endoplasmic reticulum stress response signaling pathway - cell viability counter screen (AID 1159517; calls by dose curve; also: series mostly up to about 61 µM; % is scaled to controls: 0 for no effect and ±100 for the full control effect; nearly all actives have a fitted effect of over 50% in size). The method, boiled down: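 Steps: seed 1,500 ESRE-bla HeLa cells per well; incubate overnight at 37 C, 5% CO2; add compounds in DMSO for 5 hr; run FRET substrate 2 hr RT; add CellTiter-Glo, wait 30 min, read luminescence.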

Assay [11] is described as follows: qHTS assay to identify small molecule agonists of the AP-1 signaling pathway - cell viability counter screen (AID 1159525; calls by dose curve; also: nearly all actives have a fitted effect of over 55% in size). The gist of the method:
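Same-well cytotoxicity counter screen of the Tox21 10K library in ME-180 cells. The readout is ATP-dependent luminescence after 5 h compound treatment. Data are normalised to DMSO and tetra n-octyl ammonium bromide controls.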

A short description of assay [12]: qHTS assay to identify small molecule agonists of the AP-1 signaling pathway (AID 1159526; calls by dose curve; also: % is scaled to controls: 0 for no effect and ±100 for the full control effect).
Assay [13] concerns the target Peroxisome proliferator-activated receptor delta (Homo sapiens) (UniProt Q03181). As to the kind of experiment: qHTS assay to identify small molecule antagonists of the peroxisome proliferator-activated receptor delta (PPARd) signaling pathway (AID 743215; active = well fitted inhibition curve with a large enough effect in the signal ratio in the repeat runs, not every such curve was filed as active; the % refers to the signal ratio). The method, boiled down: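 Agonist L165041 (300 nM final) added with compound to PPARd-bla HEK293H UAS-bla reporter cells; 17 h incubation at 37 C. Read-out: LiveBLAzer FRET substrate, 2 h at room temperature, fluorescence intensity.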

The target in assay [14] is Bile acid receptor (Homo sapiens) (UniProt Q96RI1). As to the kind of experiment: qHTS assay to identify small molecule antagonists of the farnesoid-X-receptor (FXR) signaling pathway (AID 743217; active = well fitted inhibition curve with a large enough effect in the signal ratio in the repeat runs, not every such curve was filed as active; the % refers to the signal ratio; also: % is scaled to controls: 0 for no effect and ±100 for the full control effect). The gist of the method: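 Antagonist mode: chenodeoxycholic acid at 50 uM final stimulates a UAS-driven beta-lactamase reporter in HEK 293T FXR-bla cells during 16 h, 37C compound exposure. Read-out is FRET substrate fluorescence after 2 h at room temperature.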
Chain of Bile acid receptor (Homo sapiens) (Q96RI1 whole entry, looked up): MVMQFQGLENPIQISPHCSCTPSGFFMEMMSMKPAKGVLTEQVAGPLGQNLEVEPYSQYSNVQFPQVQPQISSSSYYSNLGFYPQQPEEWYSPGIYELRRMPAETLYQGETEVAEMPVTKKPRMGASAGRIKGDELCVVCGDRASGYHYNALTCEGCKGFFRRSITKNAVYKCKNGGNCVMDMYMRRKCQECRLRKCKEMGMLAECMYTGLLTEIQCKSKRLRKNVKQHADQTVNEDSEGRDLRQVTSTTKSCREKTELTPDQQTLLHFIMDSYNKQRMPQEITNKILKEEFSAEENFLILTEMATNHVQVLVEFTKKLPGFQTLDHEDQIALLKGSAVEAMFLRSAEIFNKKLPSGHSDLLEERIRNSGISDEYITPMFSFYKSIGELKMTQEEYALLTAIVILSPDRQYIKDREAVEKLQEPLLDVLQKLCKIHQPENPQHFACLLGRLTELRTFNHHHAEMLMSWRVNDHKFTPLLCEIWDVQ

The nature of assay [15]: qHTS assay to identify small molecule agonists of the farnesoid-X-receptor (FXR) signaling pathway - cell viability counter screen (AID 743218). Also: nearly all actives have a fitted effect of over 45% in size. Also: potency is read from the fitted curve at half-maximal effect. The gist of the method:
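Viability counter screen in the same wells: CellTiter-Glo luminescence, 30 min room-temperature incubation, measured after the beta-lactamase read. Cells were GeneBLAzer FXR-UAS-bla HEK 293T, compound-treated 16 h at 37C.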

In assay [16] the target is Bile acid receptor (Homo sapiens) (UniProt Q96RI1). Put plainly: qHTS assay to identify small molecule agonists of the farnesoid-X-receptor (FXR) signaling pathway (AID 743220; active = well fitted activation curve with a large enough effect in the signal ratio in the repeat runs, not every such curve was filed as active; the % refers to the signal ratio; also: % is scaled to controls: 0 for no effect and ±100 for the full control effect). The gist of the method: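 FXR-UAS-bla HEK 293T cells carrying a UAS-driven beta-lactamase reporter were plated for 5 h at 37C/5% CO2, then exposed to DMSO-dissolved Tox21 10K compounds for 16 h at 37C. A LiveBLAzer B/G FRET substrate was loaded for 2 h at room temperature before fluorescence reading.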

Assay [17] is described as follows: qHTS assay to identify small molecule antagonists of the farnesoid-X-receptor (FXR) signaling pathway - cell viability counter screen (AID 743221; active = well fitted cell-killing curve with a large enough effect in the repeat runs, not every such curve was filed as active; also: nearly all actives have a fitted effect of over 50% in size; also: potency is read from the fitted curve at half-maximal effect). The method, boiled down: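 GeneBLAzer FXR-UAS-bla HEK 293T cells, compound plus chenodeoxycholic acid (50 uM final), 16 h at 37 C. CellTiter-Glo added to the same wells after the beta-lactamase read; luminescence read after 30 min at room temperature as viability.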

Assay [18] is described as follows: qHTS assay to identify small molecule antagonists of the vitamin D receptor (VDR) signaling pathway - cell viability counter screen (AID 743225). Also: nearly all actives have a fitted effect of over 50% in size. Also: potency is read from the fitted curve at half-maximal effect. The gist of the method: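 VDR-UAS-bla HEK 293T cells were plated and incubated 4 h at 37C, then dosed with compound plus 3 nM (final) 1-alpha,25-dihydroxyvitamin D3 for 16 h. After the 2 h beta-lactamase read, viability in the same wells was read as CellTiter-Glo luminescence after 30 min at room temperature.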

The nature of assay [19]: qHTS assay to identify small molecule antagonists of the retinoid-related orphan receptor gamma (ROR-gamma) signaling pathway - cell viability counter screen (AID 1159520). The method, boiled down:
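Tet-on ROR gamma CHO cells were given compounds for 2 hr, then doxycycline hyclate at 1 uM final, and incubated 16 hr at 37 C. Viability was measured as ATP content by CellTiter-Glo luminescence.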

The target in assay [20] is Nuclear receptor ROR-gamma (Homo sapiens) (UniProt P51449). As to the kind of experiment: qHTS assay to identify small molecule antagonists of the retinoid-related orphan receptor gamma (ROR-gamma) signaling pathway (AID 1159521; also: nearly all actives have a fitted effect of over 50% in size; also: potency is read from the fitted curve at half-maximal effect). The gist of the method: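 Tet-on ROR-gamma CHO cells with ROR response element-luciferase reporter; compounds added 2 hr before 1 uM doxycycline induction, then 16 hr at 37 C. Antagonism scored as decreased ONE-Glo luminescence.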

Results filed as inconclusive are left out. A number with no mark means an inactive call. Activity calls are given as the source filed them. Unless noted, calls follow the shape of the dose curve; as a rule, active = well fitted curve in the direction sought with a large enough effect in the repeat runs; inconclusive = weak or mixed curves; inactive = no such curve, though single readings can be large; an effect the other way counts as inactive or inconclusive.

Chain of Vitamin D3 receptor (Homo sapiens) (P11473 whole entry, looked up): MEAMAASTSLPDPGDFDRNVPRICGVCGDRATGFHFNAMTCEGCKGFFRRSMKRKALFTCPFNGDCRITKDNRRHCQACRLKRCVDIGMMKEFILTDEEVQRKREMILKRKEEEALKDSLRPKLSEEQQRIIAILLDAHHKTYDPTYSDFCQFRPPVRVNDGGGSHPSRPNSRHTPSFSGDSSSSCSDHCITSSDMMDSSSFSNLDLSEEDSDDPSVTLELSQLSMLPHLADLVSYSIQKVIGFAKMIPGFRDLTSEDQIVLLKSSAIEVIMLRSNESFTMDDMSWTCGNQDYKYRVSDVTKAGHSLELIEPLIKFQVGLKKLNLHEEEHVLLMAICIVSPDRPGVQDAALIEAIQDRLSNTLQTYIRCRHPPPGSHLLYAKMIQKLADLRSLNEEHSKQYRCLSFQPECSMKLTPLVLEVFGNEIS

For the compound `CC(=N\O)/C(C)=N/O`, the Potency entry in [1], in [2], in [3] and in assay [6] was “inactive” throughout. The outcome in assay [4], in assay [5], in [7], in assay [8], in [9] and in assay [10] was inactive. In addition, the outcome in [11] and in assay [12] was inactive.

In the case of `CCCCCCCCSCCO`, the Potency entry in [1], in assay [2], in assay [3], in [13], in [14] and in assay [15] was “inactive” throughout. For the same compound, the Potency result in [16], in [17], in assay [6], in [18], in assay [19] and in [20] was “inactive” in each case. The call in assay [7], in assay [8], in assay [9], in assay [11] and in assay [12] was inactive.

On to `CC[C@@H]([C@H](C)O)n1ncn(-c2ccc(N3CCN(c4ccc(OC[C@@H]5CO[C@@](Cn6cncn6)(c6ccc(F)cc6F)C5)cc4)CC3)cc2)c1=O`, for which the Potency is 23.7 µM (active) in assay [3]; 29.8 µM (active) in [15]; 29.8 µM (active) in assay [17]; 23.9 µM (active) in [18]; 0.944 µM (active) in assay [20]. The compound was called inactive in assay [4], in [5], in assay [7], in assay [8], in assay [9] and in assay [10]. Besides, the compound was called inactive in assay [12]. In addition, the Potency entry in assay [6] is “inactive”.

For the compound `O=C(OCCOCCO)c1ccccc1Nc1cccc(C(F)(F)F)c1`, the Potency entry in assay [1], in [2], in assay [3], in assay [13], in assay [17] and in assay [6] was “inactive” in each case. The Potency entry in assay [18] is “inactive”. Besides, the result in assay [4], in assay [5], in assay [7], in [8], in assay [9] and in assay [10] was inactive. Besides, the result in assay [11] and in assay [12] was inactive.

With `Cc1c(C(=O)NN2CCCCC2)nn(-c2ccc(Cl)cc2Cl)c1-c1ccc(Cl)cc1`, the Potency in assay [1] was 23.7 µM (active); in assay [15], 33.5 µM (active). Also, the Potency entry in assay [16] is “inactive”. Also, the call in assay [7], in assay [8], in assay [9], in [10], in assay [11] and in assay [12] was inactive.

For `CC(C)(C)C(=O)O`, the Potency result in assay [1], in assay [2], in assay [3], in assay [14], in assay [15] and in assay [16] was “inactive” throughout. In addition, the Potency result in assay [17], in assay [6], in [18], in [19] and in assay [20] was “inactive” each time. Also, the call in [5], in assay [7], in assay [8], in [9], in [11] and in [12] was inactive.

Consider `CCCCC1C(=O)N(c2ccccc2)N(c2ccc(O)cc2)C1=O` (stereo unspecified), for which the Potency entry in [3], in assay [15], in assay [6] and in [18] was “inactive” in each case. Moreover, the call in [7], in [8], in assay [9] and in assay [10] was inactive.

With `CCCCCCCCCCCCCCCCBr`, the Potency result in assay [1], in assay [2], in assay [3], in [13], in [15] and in assay [17] was “inactive” throughout. For the same compound, the Potency entry in [6] and in assay [18] was “inactive” each time. In addition, the compound was called inactive in assay [4], in [5], in assay [7], in [8] and in assay [9]. Further, the activity, negative = cytotoxicity in assay [19] is 1.45% [at 19 µM]. The activity change, negative = inhibition in [20] was 15.4% [at 19 µM]. For the same compound, the viability change, negative = cytotoxic in [11] is 3.43% [at 15.8 µM]. Moreover, the activation in assay [12] is -6.6% [at 15.8 µM].

Consider `C=CCCCCCCCCCCCCCCCC`, for which the figures for the activity change, negative = cytotoxicity in assay [1], in assay [17] and in [6] were -1.2% [at 5.95 µM], -0.119% [at 5.95 µM] and 7.44% [at 5.95 µM], respectively. Further, the activation in [2] is -3.43% [at 5.95 µM]; in assay [16] it was -1.74% [at 5.95 µM]; in assay [4], -0.178% [at 6.01 µM]; in assay [7], 0.162% [at 6.95 µM]; in assay [9], 3.12% [at 6.95 µM]; in assay [12], -4.53% [at 6.97 µM]. Moreover, the viability change, negative = cytotoxic in assay [3] was 13.3% [at 6.26 µM]; in assay [15] it was 4.85% [at 5.95 µM]; in [18] it was 8.8% [at 6.95 µM]; in assay [11] it was 4.34% [at 6.97 µM]. Moreover, in [13], the ratio activity, negative = inhibition was -0.434% [at 6.26 µM]. The activity change, negative = inhibition was 7.35% [at 6.95 µM] in assay [5] and 11.3% [at 8.39 µM] in assay [20]. For the same compound, the activity, negative = cytotoxic in assay [8] was -0.437% [at 6.95 µM]. For the same compound, in [19], the activity, negative = cytotoxicity is 6.9% [at 8.39 µM].
